Compound activity deposited in PubChem BioAssay by several laboratories.
The list is not random: actives were taken first. Their share in the collection is about 2.7%.
SENP8 block-1 – SENP8 protease inhibitors, primary screen, biochemical, luminescence; inhibition, % at 10 µM; AID 2540, 2010; 330,000 tested, 1.2% active; purified SENP8, Z-RLRGG-aminoluciferin cleavage; in the data active means inhibition above about 50%
Target sequence (Q96LD8 whole entry, looked up): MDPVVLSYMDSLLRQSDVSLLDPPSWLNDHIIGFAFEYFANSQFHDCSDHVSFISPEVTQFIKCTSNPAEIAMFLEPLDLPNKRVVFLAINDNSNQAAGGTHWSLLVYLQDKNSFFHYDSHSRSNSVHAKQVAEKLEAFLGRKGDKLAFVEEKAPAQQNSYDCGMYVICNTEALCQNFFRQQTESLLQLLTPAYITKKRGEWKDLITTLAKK
SENP8 block-2 – human SENP8 protease inhibitors, primary screen, biochemical, fluorescence, Nedd8 protein substrate, uHTS; Sentrin-specific protease 8 (Homo sapiens), Q96LD8; recombinant SENP8; inhibition, % at 20 µM; 360,000 tested, 0.64% active; AID 602440, 2012; in the data active means inhibition mostly above about 40%, no sharp cut-off; inactive means mostly below about 27%
SENP6 block – SENP6 protease inhibitors, primary screen, biochemical, luminescence, uHTS. Sentrin-specific protease 6 (Homo sapiens), Q9GZR1. Recombinant SENP6 catalytic domain, aminoluciferin luminescence. inhibition, % at 10 µM. 330,000 tested, 1.8% active;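 active means inhibition above about 50% at the single tested dose, limit read from the data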;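 further: plate controls were DMSO wells with enzyme for no effect and DMSO wells lacking enzyme for full effect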
Target sequence (Q9GZR1 628-1112 limits assumed): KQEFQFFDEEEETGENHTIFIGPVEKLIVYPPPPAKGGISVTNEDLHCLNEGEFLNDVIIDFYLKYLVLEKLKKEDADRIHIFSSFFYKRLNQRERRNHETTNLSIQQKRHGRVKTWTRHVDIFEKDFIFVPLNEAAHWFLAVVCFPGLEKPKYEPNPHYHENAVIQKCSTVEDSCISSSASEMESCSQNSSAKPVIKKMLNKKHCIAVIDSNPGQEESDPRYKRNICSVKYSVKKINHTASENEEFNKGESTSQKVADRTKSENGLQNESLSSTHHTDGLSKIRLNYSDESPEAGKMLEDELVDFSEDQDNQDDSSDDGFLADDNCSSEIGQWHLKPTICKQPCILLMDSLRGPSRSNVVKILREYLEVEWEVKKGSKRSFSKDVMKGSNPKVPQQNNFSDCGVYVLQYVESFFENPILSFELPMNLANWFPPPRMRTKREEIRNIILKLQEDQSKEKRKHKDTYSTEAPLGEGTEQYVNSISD
HSP90 refold inh – HSP90 inhibitors, primary screen, cell lysate, luminescence. inhibition, % at 5.6 µM. Heat shock protein HSP 90 (rabbit reticulocyte lysate; luciferase refolding). Rabbit reticulocyte lysate, luciferase refolding luminescence, 3 h. 290,000 tested, 0.91% active;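 active means inhibition above the screen-wide mean plus 3 SD, computed separately per campaign, cut at about 16% in these data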;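 further: 0% = DMSO wells and 100% = 60 µM geldanamycin wells; inhibitors lower the luminescence because luciferase stays unfolded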
SENP7 inh – SENP7 protease inhibitors, primary screen, biochemical, luminescence, uHTS. recombinant SENP7, Z-RLRGG-aminoluciferin luminescence, 40 min. inhibition, % at 5 µM. 330,000 tested, 1.5% active;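 active means inhibition above about 50% at the single test dose, limit read from the data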;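 further: plate controls were DMSO with enzyme for no effect and no enzyme buffer wells for full effect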
SENP8 conf – SENP8 protease inhibitors, retest, confirmation, biochemical, luminescence, single concentration. inhibition, % at 12.5 µM. Recombinant SENP8, Z-RLRGG-aminoluciferin luminescence, 60 min. shares compounds with SENP7 inh. 6,200 tested, 40% active;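 active means mean inhibition across replicates above about 50%, limit read from the data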
SENP6 conf – SENP6 protease inhibitors, confirmation, biochemical, luminescence, single concentration | shares compounds with SENP7 inh | recombinant SENP6, Z-RLRGG-aminoluciferin luminescence | inhibition, % at 12.5 µM | 6,200 tested, 58% active | AID 488915, 2010
SENP7 confirm – SENP7 protease inhibitors, retest, confirmation, biochemical, luminescence, single concentration. inhibition, % at 12.5 µM. shares compounds with SENP7 inh. AID 488917, 2010. recombinant SENP7, Z-RLRGG-aminoluciferin luminescence, 40 min. 6,200 tested, 69% active
Casp3 SENP sel – caspase-3 protease inhibitors, confirmation, selectivity assay for SENP inhibitor project, biochemical, single concentration; shares compounds with SENP7 inh; purified caspase-3, Z-DEVD-aminoluciferin luminescence, 60 min; 6,200 tested, 60% active; inhibition, % at 12.5 µM;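 active means mean inhibition above about 50%, limit read from the data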;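 further: plate controls were enzyme with DMSO for no effect and wells without caspase-3 for full effect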
SENP luc ctr – luminescence interference (SENP counter-screen); shares compounds with SENP7 inh; Pre-incubated SENP8/Z-RLRGG-aminoluciferin, luciferase luminescence interference; inhibition, % at 12.5 µM; 6,200 tested, 39% active; AID 488919;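 active means mean inhibition above about 50% when retested at one dose, limit read from the data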;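 further: plate controls were DMSO wells with completed reaction for no effect and substrate without enzyme for full effect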
Starred values were filed as active, the others as inactive; i = inactive; · = not tested or not shown.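 How the source made its calls, unless noted: active means mean inhibition above about 50% in the one-dose retest (limit read from the data); inactive means the rest.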

SMILES | SENP8 block-1 | SENP8 block-2 | SENP6 block | HSP90 refold inh | SENP7 inh | SENP8 conf | SENP6 conf | SENP7 confirm | Casp3 SENP sel | SENP luc ctr
Brc1ccccc1/C=N/Nc1ccc2ccccc2n1 | 48.6 | -129.0 | 74.6* | -2.7 | 70.0* | 40.8 | 77.8* | 91.1* | 53.0* | 46.0
O=C(CNC(=O)c1ccc([N+](=O)[O-])cc1)N/N=C\c1ccc(OC(=O)c2ccccc2)cc1 | -3.2 | 21.3 | -7.0 | 2.2 | 1.9 | · | · | · | · | ·
CCOC(=O)c1c(C)oc2ccc(NS(=O)(=O)c3cccs3)cc12 | 8.0 | 6.1 | -11.1 | 2.2 | 77.2* | -10.0 | -2.5 | -0.8 | 0.4 | -5.2
O=C(O)COn1c(-c2ccc(Cl)cc2)nc2ccc(Cl)cc21 | -7.3 | -7.1 | 0.5 | 0.2 | -7.7 | · | · | · | · | ·
CO/N=C/c1ccc(Sc2ccc(C)cc2)c([N+](=O)[O-])c1 | -4.0 | 32.5 | -6.2 | 1.5 | 1.9 | · | · | · | · | ·
CC(C)[C@H](N)c1nnc(SC/C=C/c2ccccc2)o1 | -0.4 | 12.3 | -6.6 | -0.8 | -0.5 | · | · | · | · | ·
Cc1ccc(N2C(=O)c3ccccc3C2=O)cc1Cl | 19.5 | 19.4 | 35.1 | -1.0 | 51.1* | 8.2 | 10.8 | 3.3 | 18.8 | -3.3
O=C(c1coc(=O)c(Br)c1)N1CCOCC1 | · | i | · | 2.6 | · | · | · | · | · | ·
Nc1ccc(-c2cnc3ccccc3n2)cc1 | 54.6* | -99.9 | 62.1* | · | 62.2* | 59.0* | 55.0* | 85.5* | 75.4* | 60.6*
COc1cc(OC)cc(C(=O)Nc2cc(NC(=O)c3ccco3)ccc2OC)c1 | 4.4 | -13.4 | -8.7 | 0.0 | -2.6 | · | · | · | · | ·
O=C(CN1CCOCC1)NN=Cc1ccc([N+](=O)[O-])o1 | · | 25.5 | · | · | · | · | · | · | · | ·
O=C(CNc1cccc2ccccc12)N/N=C/c1ccc([N+](=O)[O-])o1 | 8.8 | -98.7 | 80.4* | 1.5 | 39.2 | 21.5 | 40.1 | 11.5 | 0.4 | -1.1
Oc1ccc(N=Nc2c(O)ccc3ccccc23)cc1 | 63.7* | 9.4 | 68.9* | 7.0 | -4.7 | 67.1* | 68.3* | 72.1* | 11.8 | 17.6
CCc1nccn1CCC(=O)NC1CC(C)(C)Cc2c1cnn2-c1ccc(C)cc1 (configuration not stated) | -3.9 | 12.5 | -0.5 | -1.9 | 6.5 | · | · | · | · | ·
O=C(COc1ccc(Cl)cc1)Nc1ncc([N+](=O)[O-])s1 | · | 27.5 | · | 7.7 | · | · | · | · | · | ·
NNC(=O)Cn1nnc(-c2ccc(C(F)(F)F)cc2)n1 | 5.1 | 13.3 | -19.9 | 3.6 | 4.2 | · | · | · | · | ·
N#Cc1ccccc1OCCN1C(=O)c2ccccc2C1=O | -5.3 | 25.5 | -13.9 | -5.7 | -2.3 | · | · | · | · | ·
CCCS(=O)(=O)NC(=O)C1(C)CCN(C(=O)c2cc(-c3cccs3)oc2C)C1 (configuration not stated) | · | -16.5 | · | · | · | · | · | · | · | ·
Cc1ccc(COn2c(-c3ccc(Cl)cc3)nc3ccc([N+](=O)[O-])cc32)cc1 | 42.2 | 21.6 | 67.2* | -1.1 | 56.0* | 11.4 | 16.6 | 49.1 | 22.4 | 23.9
Cc1ccc(NC(=O)Cn2cc(S(=O)(=O)c3ccc(F)cc3)c(=O)c3cc(F)ccc32)cc1 | 2.4 | 14.6 | -0.2 | -1.3 | 3.0 | · | · | · | · | ·
O=C(CCNC(=O)c1ccccc1Cl)NN1C(=O)NC2(CCCCC2)C1=O | 4.1 | 10.8 | -11.6 | · | 4.0 | · | · | · | · | ·
COc1cc(-c2ccc(NC(C)=O)c(OC)c2)ccc1NC(C)=O | 0.4 | 16.8 | 4.0 | 2.8 | 2.5 | · | · | · | · | ·
CCc1cc2cc(C(=O)Nc3ccccc3F)sc2s1 | 33.6 | 8.4 | 50.0* | 0.7 | 92.1* | 16.2 | 58.1* | 97.8* | 80.3* | 5.4
Cn1c(NC(=O)C[n+]2cc(-c3ccc(Cl)c(Cl)c3)n3c2CCC3)cc(=O)n(C)c1=O | -13.6 | 19.5 | 0.0 | -2.9 | -3.4 | · | · | · | · | ·
COc1ncccc1-c1nnn(-c2ccc(Cl)c(Cl)c2)n1 | 20.2 | 9.2 | 43.0 | -6.4 | 30.2 | · | · | · | · | ·
SMILES | SENP8 block-1 | SENP8 block-2 | SENP6 block | HSP90 refold inh | SENP7 inh | SENP8 conf | SENP6 conf | SENP7 confirm | Casp3 SENP sel | SENP luc ctr
Cc1cc2ncc(-c3ccccc3)nc2cc1C | 95.1* | -5.5 | 95.1* | 14.7 | 96.9* | 96.9* | 99.1* | 102.3* | 96.1* | 91.9*
Cc1nc2sc(C(c3cccs3)N3CCN(c4ccccc4)CC3)c(O)n2n1 (configuration not stated) | -11.7 | 14.6 | -7.9 | 0.2 | -6.2 | · | · | · | · | ·
CC(=O)Nc1ccc(N=NC2C(=O)N(C(N)=S)N=C2C)cc1 (configuration not stated) | 61.1* | 28.0 | 70.2* | -1.9 | 62.9* | 64.3* | 63.9* | 89.7* | 90.0* | 25.4
COCCNC(=O)C1CCCN(C(=O)/C=C/c2ccccc2)CC1 (configuration not stated) | · | 12.4 | · | · | · | · | · | · | · | ·
O=C(/C=C/c1ccco1)Nc1scc(-c2ccccc2)c1C(=O)O | 97.1* | -4.4 | 97.8* | 12.8 | 95.0* | 98.1* | 98.8* | 102.1* | 97.9* | 97.4*
O=C1/C(=C/c2ccc([N+](=O)[O-])cc2)CCc2ccccc21 | 90.2* | · | 94.8* | 3.3 | 98.3* | 1.2 | 80.6* | -9.0 | 39.5 | 36.7
O=C(Nc1nc2ccccc2s1)C1CCCO1 (configuration not stated) | 5.3 | 24.0 | 42.9 | 2.6 | 44.2 | · | · | · | · | ·
O=C(O)c1ccc(-c2nc(-c3ccc(Cl)c(Cl)c3)cs2)cc1 | 73.8* | -94.6 | 85.5* | -1.5 | 78.6* | 89.7* | 92.3* | 93.7* | 72.1* | 68.3*
COc1ccc(C(=O)c2ccc(OC)c(Br)c2)cc1Br | -2.2 | 11.9 | 98.0* | 1.2 | 10.0 | 10.9 | 7.4 | 8.7 | 3.2 | 4.3
Nc1ccc2nc(-c3ccccc3)cnc2c1 | 52.5* | -369.1 | 67.1* | · | 42.4 | 41.1 | 67.6* | 88.0* | 73.8* | 71.0*
Oc1cccc(NC(=S)Nc2ccc(SC(F)F)cc2)c1 | -4.4 | 17.7 | 9.2 | 5.1 | 3.7 | · | · | · | · | ·
CN(C)C(=O)CN1CCN(Cc2nc(CC3CC3)no2)CC1 | 6.1 | 12.7 | 73.0* | -0.1 | 2.5 | 4.6 | -2.4 | -2.1 | -2.9 | 0.1
COCCNc1nc2nonc2nc1N(C)Cc1cccc2cnccc12 | 6.8 | 6.1 | -13.3 | -2.1 | -0.4 | · | · | · | · | ·
